Bioassay records deposited in PubChem BioAssay by National Center for Advancing Translational Sciences (NCATS).
Sfp PPTase inh: qHTS Assay for Inhibitors of Bacillus subtilis Sfp phosphopantetheinyl transferase (PPTase). 4'-phosphopantetheinyl transferase ffp (Bacillus subtilis), Q9F4F7. Biochemical Sfp PPTase activity, qHTS. Potency, µM, inactives show largest response in the series, negative = inhibition, actives largely listed as inhibitors. 310,000 tested, 3.5% active. AID 1490, 2009;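 note: the enzyme is Sfp with the accession as filed and its product quenches rhodamine fluorescence; 0% = enzyme reaction without inhibitor and -100% = no enzyme wells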
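Sfp 15 nM + cpd, 15 min RT; start w/ rhodamine-CoA 5 uM, BHQ-2-YbbR 12.5 uM (final); 50 mM Hepes pH 7.6, 10 mM MgCl2, 0.01% NP-40, 0.01% BSA; read 525/598 nm at 0 and 30 min.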
BAZ2B inh: qHTS Assay for Inhibitors of BAZ2B; Bromodomain adjacent to zinc finger domain protein 2B (Homo sapiens), Q9UIF8; AlphaScreen BAZ2B-H3K14Ac peptide displacement; Potency, µM (series often up to 114 µM), without a hit: top-dose activity change, negative = inhibition, usual class: inhibitors; 360,000 tested, 4.4% active; AID 504333, 2011; note: % is set by controls: 0 for no effect and ±100 for the full control effect; nearly all actives have a fitted effect of over 60% in size
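BAZ2B (50 nM) with biotin-H3(5-23)K14Ac peptide (50 nM) in PBS pH 7.4, 0.01% Tween-20, preformed 30 min, then compound 30 min at room temperature; top concentration 110uM. AlphaScreen streptavidin donor/nickel chelate acceptor beads (10 ug/mL final), 20 min dark, signal read.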
G9a inh: qHTS Assay for Inhibitors of Histone Lysine Methyltransferase G9a; G9a H3K9 monomethylation, AlphaScreen, 2 h; Potency, µM (titrated, usually from 102 µM), for inactives: at the highest dose activity, negative = inhibition, usual class: inhibitors; 350,000 tested, 8.8% active; AID 504332, 2011; note: % is set by controls: 0 for no effect and ±100 for the full control effect; nearly all actives have a fitted effect of over 75% in size
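G9a (20 nM) preincubated 15 min RT with compounds, then 500 nM biotinylated H3K9 peptide and 20 uM SAM added; 2 h RT reaction. Monomethyl-H3K9 product detected by AlphaScreen with anti-H3K9me1 antibody, streptavidin donor and anti-rabbit IgG acceptor beads.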
12-LOX inh: Primary qHTS assay for inhibitors of human arachidonate 12S-lipoxygenase (ALOX12): Round 2. 580,000 tested, 1.1% active. purified 12hLO, xylenol orange hydroperoxide absorbance. Potency, µM (top dose mostly 108 µM), without a hit: top-dose activity change, negative = inhibition, most hits filed as inhibitors. Polyunsaturated fatty acid lipoxygenase ALOX12 (Homo sapiens), P18054; note: % is set by controls: 0 for no effect and ±100 for the full control effect
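Purified human 12hLO at 150 nM in 25 mM Hepes, 0.01% Triton X-100, pH 7.0, preincubated 15 min at room temperature with compound. Reaction started with 40 uM arachidonic acid, 30 min at room temperature. Hydroperoxide measured by Fe-xylenol orange, 573/405 nm absorbance ratio.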
JMJD2A Tudor: qHTS Assay for Inhibitors of JMJD2A-Tudor Domain; Lysine-specific demethylase 4A (Homo sapiens), O75164; AlphaScreen JMJD2A-Tudor / H3K4me3 peptide binding; Potency, µM (top dose mostly 114 µM), inactives show at the highest dose activity change, negative = inhibition, usual class: inhibitors; 390,000 tested, 4.4% active; note: % is set by controls: 0 for no effect and ±100 for the full control effect; nearly all actives have a fitted effect of over 50% in size
Target sequence (O75164 whole entry, looked up, the tested form may be a part): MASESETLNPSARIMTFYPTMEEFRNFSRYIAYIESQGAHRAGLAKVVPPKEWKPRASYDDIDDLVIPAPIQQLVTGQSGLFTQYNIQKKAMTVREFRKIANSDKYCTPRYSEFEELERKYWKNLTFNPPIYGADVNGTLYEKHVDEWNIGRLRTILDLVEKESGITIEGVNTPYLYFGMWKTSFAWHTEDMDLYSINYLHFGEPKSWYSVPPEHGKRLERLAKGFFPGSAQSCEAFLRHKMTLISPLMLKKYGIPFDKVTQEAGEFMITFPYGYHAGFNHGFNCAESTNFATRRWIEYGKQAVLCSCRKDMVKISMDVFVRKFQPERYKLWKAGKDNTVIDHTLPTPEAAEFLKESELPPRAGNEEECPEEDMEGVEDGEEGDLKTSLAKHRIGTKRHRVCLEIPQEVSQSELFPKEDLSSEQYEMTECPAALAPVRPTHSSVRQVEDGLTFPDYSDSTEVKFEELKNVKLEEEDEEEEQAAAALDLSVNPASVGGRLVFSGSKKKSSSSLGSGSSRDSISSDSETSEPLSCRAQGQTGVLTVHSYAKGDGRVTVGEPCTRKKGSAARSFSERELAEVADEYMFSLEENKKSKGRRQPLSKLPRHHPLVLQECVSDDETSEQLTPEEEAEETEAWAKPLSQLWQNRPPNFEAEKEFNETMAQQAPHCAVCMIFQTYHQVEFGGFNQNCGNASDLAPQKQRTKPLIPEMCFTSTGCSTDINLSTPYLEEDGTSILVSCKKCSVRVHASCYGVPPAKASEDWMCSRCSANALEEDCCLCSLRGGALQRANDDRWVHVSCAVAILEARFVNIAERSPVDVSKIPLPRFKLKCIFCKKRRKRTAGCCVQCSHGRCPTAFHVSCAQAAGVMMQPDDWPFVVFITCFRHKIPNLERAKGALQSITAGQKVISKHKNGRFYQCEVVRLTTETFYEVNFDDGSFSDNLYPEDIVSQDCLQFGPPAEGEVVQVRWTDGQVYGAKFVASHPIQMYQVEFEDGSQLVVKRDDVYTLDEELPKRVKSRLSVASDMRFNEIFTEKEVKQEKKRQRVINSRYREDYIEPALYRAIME
HP1b binding inh: HTS for Inhibitors of HP1-beta Chromodomain Interactions with Methylated Histone Tails | Chromobox protein homolog 1 (Homo sapiens), P83916 | AlphaScreen HP1-beta / biotin-H3K9me3 peptide binding | Potency, µM (top dose mostly 114 µM), for inactives: at the highest dose activity change, negative = inhibition, actives largely listed as inhibitors | 390,000 tested, 0.56% active | AID 540317, 2011; note: nearly all actives have a fitted effect of over 70% in size
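HP1-beta protein (50 nM final) preincubated 30 min at room temperature with biotinylated H3(1-18)K9me3 peptide (50 nM) in PBS pH 7.4, 0.01% Tween-20, then compound added for 30 min. AlphaScreen streptavidin donor/nickel chelate acceptor beads (10 ug/mL final), 30 min dark, luminescence read.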
Active calls of the source: *; ? = inconclusive; nt = no result given; [ ] = another dose, or the depositor's remark. Compounds with a hit are over-represented: about 8.7% of the library has one in this group of screens. Calls come from the whole dose curve; as a rule, active = well fitted curve in the direction sought with a large enough effect; inconclusive = small, poorly fitted or top-dose-only effect, or another doubt; inactive = no such curve, though single readings can be large; an effect the other way counts as inactive or inconclusive. Potency is the fitted concentration of half-maximal effect.

SMILES	Sfp PPTase inh	BAZ2B inh	G9a inh	12-LOX inh	JMJD2A Tudor	HP1b binding inh
CCCCCC1=CCC/C1=N/NC(=S)NCCOC	nt	nt	nt	40µM*	nt	nt
CC(NC(=O)c1cccnc1)c1ccc(C(F)(F)F)cc1 (centres undefined)	nt	nt	nt	58%	nt	nt
O=C(O)/C=C/c1cn(-c2ccccc2)nc1-c1cc2ccccc2oc1=O	6%	1%	nt	-6%	-3%	31%
O=C(CN1CCN(C(=O)c2cccc(I)c2)CC1)N1CCCCC1	nt	nt	nt	-49%	nt	nt
N#Cc1cccc(C(=O)N2CCOCCNC(=O)[C@@H]3CCC[C@@H]32)c1	nt	nt	nt	27%	nt	nt
CCN(CC)CCC(c1ccc(N(C)C)cc1)c1c(OC)cc(OC)c2ccc(=O)oc12 (centres undefined)	0%	40µM*	?	-11%	45µM*	-27%
CC(=O)C1=C(O)C(=O)N(Cc2cccnc2)C1c1ccc(O)cc1 (centres undefined)	11%	79µM*	50µM*	?	-20%[11.4 µM]	6%
C[C@@H](NC(=O)Nc1ccccc1)c1onc(-c2ccc(F)cc2)c1C(=O)O	nt	nt	nt	63µM*	nt	nt
CC(C)c1noc(C2CCCN(C(=O)Cc3cccc(F)c3)CCC(=O)NCC2)n1 (centres undefined)	nt	nt	nt	4%	nt	nt
Clc1cccc(CN2CCCCCC2)c1Cl	-2%	?	20µM*	?	0.71µM*	?
COc1ccc2cc1Oc1ccc(cc1)C[C@H]1c3c(cc(OC)c4c3Oc3c(ccc5c3[C@H](C2)N(C)CC5)O4)CCN1C	nt	nt	nt	nt	20µM*	?
CC1CCCN(S(=O)(=O)c2ccc3c(c2)C(C)(C)C(=O)N3CC(=O)NC2CCCCCC2)C1 (centres undefined)	nt	nt	nt	-46%	nt	nt
CC1CC1C(=O)NCC1CCCC(CNC(=O)C2CC2C)C1 (centres undefined)	nt	nt	nt	36%	nt	nt
Cc1ccccc1-c1n[nH]c(=S)n1Cc1ccccc1	-2%	-16%	nt	?	?	17%
O=C(NCc1n[nH]c(=S)n1-c1cccc(C(F)(F)F)c1)c1ccc(S(=O)(=O)N2CCCCC2)cc1	?	-14%	8.9µM*	?	-11%	29%
CNC(=O)C1(NC(=O)c2ccc(CCC(C)(C)O)cc2)CCCCC1	nt	nt	nt	-19%	nt	nt
CCn1nc([N+](=O)[O-])c(C(C#N)c2nc3cc(C(F)(F)F)ccc3s2)c(Cl)c1=O (centres undefined)	-18%	11µM*	11µM*	?	28µM*	22µM*
COc1ccc(CCNC(=O)CN2C(=O)C(c3ccccc3)=NC23CCCCC3)cc1OC	nt	nt	nt	13%	nt	nt
Cc1ccc(-c2nocc2CCC(=O)N2CCC(Cc3ccccc3)CC2)cc1	nt	nt	nt	-9%	nt	nt
Cc1ccc(-c2csc(N3CCN(c4cc5c(cc4Cl)nc(C)n5CCN4CCCCC4)CC3)n2)cc1	50µM*	-38%[57.1 µM]	45µM*	?	40µM*	-24%
CCN1C(=O)C(NC(C)=O)c2cc(Br)ccc21 (centres undefined)	1%	3%	-22%[59 µM]	?	-5%	32%
COc1ccc(C)cc1NC(=O)CCS(=O)(=O)c1cc2c3c(c1)CCN3C(=O)CC2	nt	-16%	8.9µM*	18µM*	32µM*	71µM*
Cn1c(COc2ccc(Cl)cc2)nnc1SCCOc1ccc(Cl)cc1	nt	nt	nt	-23%	nt	nt
O=C(Nc1cccc(-c2ccc(N3CCCCC3)nn2)c1)c1ccc(Br)o1	nt	-6%	28µM*	?	-15%	7%
O=[N+]([O-])c1cccc(-c2ccc(CN3CCN(c4ccccc4)CC3)o2)c1	?	45µM*	40µM*	7.1µM*	35µM*	?
Cc1ccc(Nc2nc(-c3sc(N)nc3C)cs2)cc1	?	40µM*	nt	?	50µM*	?
CN1CCN(C(c2ccc(Cl)cc2)c2cc(Cl)c3cccnc3c2O)CC1 (centres undefined)	79µM*	32µM*	2.5µM*	10µM*	40µM*	?
Cc1ccc(C(=O)NCCCN(C)CC(F)(F)F)cn1	nt	nt	nt	8%	nt	nt
